Consider 51 compounds from PubChem BioAssay AID1851 (National Center for Advancing Translational Sciences (NCATS), 2009).

About 5,800 (36%) of roughly 16,000 compounds were called active. About 23% were inconclusive and are not listed. Some of the results follow. More than one record can exist for a structure, and the calls need not agree. A number with no mark means an inactive call. The call rests on the fitted dose curve; in most records, active means well fitted curve in the direction sought with a large enough effect; inconclusive means small, poorly fitted or top-dose-only effect, or effect the other way; inactive means no such curve, though single readings can be large or run the other way.
On the % scale 0 is the no-effect control and ±100 the full control effect.

This experiment deals with Cytochrome P450 2C19 (Homo sapiens) (UniProt P33261). Nature of the experiment: Cytochrome panel assay with activity outcomes. Particulars: recombinant CYP, pro-luciferin dealkylation, luminescence, p450-cyp2c19; series mostly up to 57.1 µM; activity, negative = inhibition: at the top concentration.
Cytochrome P450 2C19 (Homo sapiens), sequence (P33261 whole entry, looked up): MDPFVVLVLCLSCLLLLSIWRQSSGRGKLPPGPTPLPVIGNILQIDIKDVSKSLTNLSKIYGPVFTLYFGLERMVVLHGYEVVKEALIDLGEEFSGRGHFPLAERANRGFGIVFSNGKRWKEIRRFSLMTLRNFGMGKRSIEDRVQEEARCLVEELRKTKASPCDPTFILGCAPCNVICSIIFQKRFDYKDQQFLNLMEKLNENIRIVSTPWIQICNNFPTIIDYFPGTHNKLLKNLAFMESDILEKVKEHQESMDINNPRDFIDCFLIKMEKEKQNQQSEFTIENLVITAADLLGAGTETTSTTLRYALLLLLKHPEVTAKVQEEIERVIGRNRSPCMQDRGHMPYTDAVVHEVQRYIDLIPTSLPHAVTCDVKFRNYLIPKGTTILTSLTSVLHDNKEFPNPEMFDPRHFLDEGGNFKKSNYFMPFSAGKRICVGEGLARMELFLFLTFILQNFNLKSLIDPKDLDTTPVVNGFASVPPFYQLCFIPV
Broadly, the AC50 is the midpoint of the concentration-response curve, whichever way the signal moves. Consider `Cc1ccccc1C(C(=O)NC1CCCC1)N(C(=O)Cc1cccs1)c1ccc2c(c1)OCCO2` (stereo unspecified), for which the concentration at half-maximal activity (AC50) was 14.1 µM (active). Same read-out and setting: the result for `CCc1ccccc1NC(=O)C1C(c2ccccc2)C1(Cl)Cl` (stereo unspecified) reads 1.78 µM (active).

With `CCN1CCc2nc(N)oc2CC1`, the “activity, negative = inhibition” value was -9.67% (inactive).

`CCCCOC(=O)c1ccc(NC(=S)NC(=O)c2c(Cl)cnn2C)cc1`: the half-maximal activity concentration (AC50) was 15.8 µM (active).

As for `O=C(CSc1ccc(C(F)(F)F)cc1[N+](=O)[O-])Nc1ccccc1`, the AC50 was 0.891 µM (active). As to `Cc1nnc(NS(=O)(=O)c2ccc(N)cc2)s1`, the activity, negative = inhibition was 23.1% [at 25.6 µM]. On the same count and under the same terms, the result for `N=C(N)SCc1cccc(-c2nc3ccccc3c(=O)o2)c1` reads 16.9% [at 11.4 µM] (inactive); that for `O=c1c(-c2ccccc2)nc2cnc(Oc3cccc(Cl)c3)nc2n1C1CC1`, -83.9% (inactive); that for `Cc1ccc(OC(=O)c2cccc(C(=O)Oc3ccc(C)cn3)n2)nc1`, -1.57% (inactive). As to `Cc1ccc(SCc2ccc(C(=O)NCc3ccncc3)cc2)cc1`, the AC50 was 0.355 µM (active). The same measure, in the same setting: to `Cc1ccc(OCCOCCn2ccnc2)c(Br)c1` belongs 0.0158 µM (active); to `CCOC(=O)c1ccc(N/C(=N\S(=O)(=O)c2ccccc2C)c2ccccc2)cc1`, 7.94 µM (active).

Consider `CN(Cc1cc2ccccc2[nH]c1=O)S(C)(=O)=O`, for which the AC50 result was “inactive”. For `CN(C)c1ccccc1CN1CCCN(Cc2ccccc2N(C)C)C1c1ccncc1`, the activity, negative = inhibition is -28.5% [at 11.4 µM]. Same read-out and setting: the result for `COc1cc(C)cc2c(-c3c(O)cc(O)c4c3C[C@H](C)N[C@@H]4C)cc(-c3cc(-c4c(O)cc(O)c5c4C[C@H](C)N[C@@H]5C)c4cc(C)cc(OC)c4c3O)c(O)c12` reads -31.6% [at 11.4 µM]. In the case of `CN(C)c1nc(N)c(C(=O)N=C(N)N)nc1Cl`, the “activity, negative = inhibition” value is -3.58% (inactive). For the compound `COc1cc([N+](=O)[O-])ccc1NC(=O)CCCOc1cccc(C)c1`, the half-maximal activity concentration (AC50) was 3.98 µM (active). Regarding `COc1ccc(OC[C@@H](CO)OC)cc1`, the activity, negative = inhibition was 28.9% [at 11.4 µM].

Regarding `COc1cc(OC)c2nc(C)c3c(c2c1)N(c1ccc(O)cc1)CC3`, the AC50 is 14.1 µM (active). Take `CSc1nc(-c2ccc(C)cc2)[nH]c1S(=O)(=O)c1ccccc1`: the concentration at half-maximal activity (AC50) is 8.91 µM (active). On to `COc1ccccc1OCC(=O)NNC(=O)c1cnccn1`, for which the “activity, negative = inhibition” value was -6.18% (inactive).

Consider `Cc1ccc(CS(=O)(=O)CCC(=O)NCCCN2CCCC2=O)cc1`, for which the “activity, negative = inhibition” value was 54.4% (inactive).

Take `COc1ccc(/C=C2\OC(=O)c3c(OC)cccc32)cc1OC`: the AC50 was 8.91 µM (active). With `O=P(O)(CCP(=O)(O)c1ccccc1)c1ccccc1`, the “activity, negative = inhibition” value was 2.23% [at 11.4 µM] (inactive). For the compound `CSc1nc(C)c(CCOC(=O)c2ccccc2)c(=O)[nH]1`, the half-maximal activity concentration (AC50) was 15.8 µM (active).

On to `COc1ccc(-n2c(=O)c(-c3cccs3)nc3cnc(N4CCOCC4)nc32)cc1`, for which the “activity, negative = inhibition” value is -30% (inactive). Consider `CO/N=C/c1ccc(N2CCN(C(=O)c3ccc(Cl)cc3Cl)CC2)c([N+](=O)[O-])c1`, for which the AC50 was 5.01 µM (active). Same read-out and setting: to `CCc1ccccc1N1C(=O)c2cccc3c(N4CCOCC4)c([N+](=O)[O-])cc(c23)C1=O` belongs 3.98 µM (active). In the case of `CCOC(=S)NC(=O)c1sc2ccccc2c1Cl`, the concentration at half-maximal activity (AC50) is 3.16 µM (active). Consider `CC(C)CCN1CC(C(=O)N2CCN(c3ccc(F)cc3)CC2)CC1=O` (stereo unspecified), for which the “activity, negative = inhibition” value was -56.6% (inactive). For `COc1ccccc1/C=C/C(=O)c1ccc(Cl)cc1`, the AC50 is 2.24 µM (active). For the compound `O=S(=O)(O)c1cc(N=Nc2cccc3ccccc23)c(O)c2ncccc12`, the activity, negative = inhibition was -29.3% [at 11.4 µM].

For the compound `Cc1nc(SCC(=O)c2ccc(Cl)s2)c2oc3ccccc3c2n1`, the half-maximal activity concentration (AC50) is 0.178 µM (active). As to `C[C@@](N)(Cc1ccc(O)c(O)c1)C(=O)O`, the “activity, negative = inhibition” value is -4.51% [at 25.6 µM] (inactive). For the compound `O=[N+]([O-])c1cc(F)c(N2CCOCC2)cc1N1CCCCC1`, the concentration at half-maximal activity (AC50) was 3.98 µM (active). On to `COCC(=O)N1CCC2(CCCN(Cc3ccccc3OC)C2)CC1`, for which the “activity, negative = inhibition” value was 20.3% (inactive).

Turning to `Clc1cccc(Cl)c1CSc1nnc(/C=C/c2ccccc2)o1`, the AC50 was 10 µM (active). Same read-out and setting: the result for `COc1cc(C(=O)Nc2cc(C(F)(F)F)ccc2Cl)cc(OC)c1OC` reads 22.4 µM (active).

Regarding `Cc1ccc([N+](=O)[O-])cc1NC(=S)NC(=O)C(C)(C)C`, the AC50 was 2 µM (active). Regarding `C/C(CCN1CCCCc2nc(C)c(C)cc21)=N\O[C@@H](C)CN1CCCc2nc(C)c(C)cc21`, the activity, negative = inhibition is 25.7% [at 11.4 µM]. `Cc1cnc(CNc2ccnc(-c3ccccc3C)n2)cn1`: the “activity, negative = inhibition” value was -27.8% (inactive). As to `CNc1ccnc(-c2ccccc2OC)n1`, the “activity, negative = inhibition” value is -16.3% (inactive). The same measure, in the same setting: to `Cc1cccc(CNc2ccnc(-c3ccccc3CN(C)C)n2)c1` belongs -33.5% (inactive). For `CS(=O)(=O)N1CCC2(CC1)CN(c1cccc(-c3ccccc3)c1)C2`, the “activity, negative = inhibition” value was -17.6% (inactive). As to `COc1cc(NC(=O)c2cc3nc(-c4ccccc4)cc(-c4ccccc4)n3n2)cc(OC)c1OC`, the AC50 was 6.31 µM (active). As to `C#CCSc1nnc(-c2cc3c(C(F)(F)F)nn(C)c3s2)n1C`, the AC50 entry was “inactive”. `CC1CCN(CC(=O)Nc2cccc([N+](=O)[O-])c2)CC1`: the AC50 is 4.47 µM (active). Take `CC(C)(CO[C@H]1C[C@H]2CC[C@@]1(C)C2(C)C)[N+](=O)[O-]`: the activity, negative = inhibition is 12.6% [at 11.4 µM]. Regarding `CCNc1ncc2nc(C)c(=O)n(Cc3cccc(OC)c3)c2n1`, the AC50 was 10 µM (active). In the case of `Cc1ccc(NC(=S)NCCN2CCOCC2)cc1C`, the AC50 is 5.01 µM (active). As for `CC[N+](C)(CC)CCC[n+]1c(-c2ccccc2)c2cc(N)ccc2c2ccc(N)cc21`, the concentration at half-maximal activity (AC50) was 1.58 µM (active).
